Laboratory results taken from the supplement of paper PMC10849652.
Of roughly 8,800 targets only a part is listed; those with a hit were picked by preference. About 0.5% of all pairs of compound and target were hits.

What follows are targets tested with CN1CCC(CNc2ccc3ncc(-c4cccc(OC(F)(F)F)c4)n3n2)CC1 (assay: log2 fold change, soluble protein after heating vs DMSO (PISA); higher = thermal stabilisation; K562 lysate, 10 uM; active = over 0.2 and 3.5 SD of the protein, either way, in both replicates (recomputed)).
How it was run: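 A 30 min treatment with 10 μM compound was applied to crude K562 extract at 1 mg/mL protein in PBS pH 7.4 with 1 mM MgCl2. Heating for 3 min spanned 48°C-58°C, after which aliquots were pooled, adjusted to 0.5% NP-40 at 4°C and spun at 21,000xg for 90 min. TMTpro 16plex LC-MS/MS of the supernatant, with channel sums equalised, gave values recorded as log-two fold change in thermal stability against solvent controls, from duplicates.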

UniProt Q99755, sequence (Q99755 whole entry, looked up): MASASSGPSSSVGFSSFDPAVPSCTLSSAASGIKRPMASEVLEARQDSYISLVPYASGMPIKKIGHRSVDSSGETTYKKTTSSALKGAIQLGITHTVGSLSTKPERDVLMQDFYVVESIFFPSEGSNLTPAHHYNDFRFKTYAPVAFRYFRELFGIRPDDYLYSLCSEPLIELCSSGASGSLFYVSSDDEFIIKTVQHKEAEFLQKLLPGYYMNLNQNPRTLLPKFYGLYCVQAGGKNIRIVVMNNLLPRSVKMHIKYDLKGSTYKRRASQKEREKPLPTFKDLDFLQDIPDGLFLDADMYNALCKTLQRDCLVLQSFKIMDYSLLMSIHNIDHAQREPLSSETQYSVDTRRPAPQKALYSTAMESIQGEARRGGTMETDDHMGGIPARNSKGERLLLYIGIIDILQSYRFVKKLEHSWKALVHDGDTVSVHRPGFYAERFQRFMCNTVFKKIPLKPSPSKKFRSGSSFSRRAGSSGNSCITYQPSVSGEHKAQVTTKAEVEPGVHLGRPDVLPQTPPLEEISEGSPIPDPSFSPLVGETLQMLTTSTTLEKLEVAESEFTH
UniProt Q9BSG0, sequence (Q9BSG0 whole entry, looked up): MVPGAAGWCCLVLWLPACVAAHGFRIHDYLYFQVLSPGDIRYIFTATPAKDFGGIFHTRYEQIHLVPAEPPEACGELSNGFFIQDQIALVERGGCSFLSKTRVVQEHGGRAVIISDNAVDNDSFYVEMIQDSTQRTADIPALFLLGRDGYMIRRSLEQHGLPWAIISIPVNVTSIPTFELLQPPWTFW
UniProt Q16816, sequence (Q16816 whole entry, looked up): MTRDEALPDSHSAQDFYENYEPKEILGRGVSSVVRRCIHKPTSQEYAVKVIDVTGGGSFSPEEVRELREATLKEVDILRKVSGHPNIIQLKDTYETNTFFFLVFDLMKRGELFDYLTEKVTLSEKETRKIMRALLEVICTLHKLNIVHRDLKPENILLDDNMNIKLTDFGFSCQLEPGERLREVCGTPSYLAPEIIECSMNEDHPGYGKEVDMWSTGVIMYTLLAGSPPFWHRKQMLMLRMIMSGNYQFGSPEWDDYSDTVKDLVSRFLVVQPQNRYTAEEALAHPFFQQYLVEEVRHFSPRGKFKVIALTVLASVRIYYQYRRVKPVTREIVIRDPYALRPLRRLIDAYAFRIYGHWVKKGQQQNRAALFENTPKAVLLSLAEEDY
UniProt O60927, sequence (O60927 whole entry, looked up): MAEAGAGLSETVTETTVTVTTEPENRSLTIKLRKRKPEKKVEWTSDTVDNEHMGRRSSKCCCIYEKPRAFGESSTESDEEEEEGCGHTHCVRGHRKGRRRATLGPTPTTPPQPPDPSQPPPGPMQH
UniProt P54277, sequence (P54277 whole entry, looked up): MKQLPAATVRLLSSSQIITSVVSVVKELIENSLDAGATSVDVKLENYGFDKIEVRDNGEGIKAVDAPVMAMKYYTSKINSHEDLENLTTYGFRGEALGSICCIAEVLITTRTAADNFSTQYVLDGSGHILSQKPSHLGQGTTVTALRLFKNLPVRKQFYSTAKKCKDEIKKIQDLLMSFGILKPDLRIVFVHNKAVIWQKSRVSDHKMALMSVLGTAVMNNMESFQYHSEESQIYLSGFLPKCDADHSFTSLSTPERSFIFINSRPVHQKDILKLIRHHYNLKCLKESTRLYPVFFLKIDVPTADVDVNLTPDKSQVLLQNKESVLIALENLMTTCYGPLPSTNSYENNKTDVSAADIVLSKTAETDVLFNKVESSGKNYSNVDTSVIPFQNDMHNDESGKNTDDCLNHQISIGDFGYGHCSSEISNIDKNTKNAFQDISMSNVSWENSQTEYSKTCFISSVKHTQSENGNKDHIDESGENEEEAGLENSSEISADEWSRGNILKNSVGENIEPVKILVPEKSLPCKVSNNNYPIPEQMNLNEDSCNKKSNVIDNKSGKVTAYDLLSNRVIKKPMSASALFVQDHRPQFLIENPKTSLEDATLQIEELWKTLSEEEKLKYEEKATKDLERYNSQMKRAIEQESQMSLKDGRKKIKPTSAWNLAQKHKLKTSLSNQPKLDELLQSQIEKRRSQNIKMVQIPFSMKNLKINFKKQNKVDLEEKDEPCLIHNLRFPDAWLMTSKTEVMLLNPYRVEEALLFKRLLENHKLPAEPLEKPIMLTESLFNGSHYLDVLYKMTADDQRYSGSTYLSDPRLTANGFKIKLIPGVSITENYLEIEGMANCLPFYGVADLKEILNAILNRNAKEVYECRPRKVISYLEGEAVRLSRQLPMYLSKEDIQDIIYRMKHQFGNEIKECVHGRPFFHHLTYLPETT
UniProt Q9BRQ0, sequence (Q9BRQ0 whole entry, looked up): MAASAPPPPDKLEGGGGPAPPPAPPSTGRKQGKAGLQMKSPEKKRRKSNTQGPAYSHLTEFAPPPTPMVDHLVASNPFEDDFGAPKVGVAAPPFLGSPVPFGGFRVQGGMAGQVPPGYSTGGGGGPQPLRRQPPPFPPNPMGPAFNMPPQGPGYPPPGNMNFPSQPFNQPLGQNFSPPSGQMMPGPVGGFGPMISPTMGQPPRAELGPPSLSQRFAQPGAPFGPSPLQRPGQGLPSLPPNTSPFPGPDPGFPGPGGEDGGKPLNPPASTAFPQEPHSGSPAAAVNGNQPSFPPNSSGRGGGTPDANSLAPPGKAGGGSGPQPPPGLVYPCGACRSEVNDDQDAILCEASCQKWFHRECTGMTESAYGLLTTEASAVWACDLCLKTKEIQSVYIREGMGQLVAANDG
UniProt P60673, sequence (P60673 whole entry, looked up): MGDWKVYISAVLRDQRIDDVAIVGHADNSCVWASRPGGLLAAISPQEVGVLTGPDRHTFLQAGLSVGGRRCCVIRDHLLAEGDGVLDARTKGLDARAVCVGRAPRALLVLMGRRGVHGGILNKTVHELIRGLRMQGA
UniProt P28328, sequence (P28328 whole entry, looked up): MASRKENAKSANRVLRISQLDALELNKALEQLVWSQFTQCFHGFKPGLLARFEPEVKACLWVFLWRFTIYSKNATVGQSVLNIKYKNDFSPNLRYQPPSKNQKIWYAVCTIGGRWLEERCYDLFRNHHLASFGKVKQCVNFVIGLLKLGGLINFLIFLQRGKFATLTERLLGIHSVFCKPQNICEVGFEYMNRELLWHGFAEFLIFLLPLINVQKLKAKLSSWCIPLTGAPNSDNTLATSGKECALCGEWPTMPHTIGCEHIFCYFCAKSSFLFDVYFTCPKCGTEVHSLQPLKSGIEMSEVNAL
UniProt P45877, sequence (P45877 whole entry, looked up): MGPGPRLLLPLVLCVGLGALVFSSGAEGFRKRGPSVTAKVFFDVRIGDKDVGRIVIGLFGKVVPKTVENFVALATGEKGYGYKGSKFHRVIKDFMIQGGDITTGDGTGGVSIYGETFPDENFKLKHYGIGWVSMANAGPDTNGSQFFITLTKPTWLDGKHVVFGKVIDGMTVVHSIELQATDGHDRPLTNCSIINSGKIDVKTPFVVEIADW
UniProt P41247, sequence (P41247 whole entry, looked up): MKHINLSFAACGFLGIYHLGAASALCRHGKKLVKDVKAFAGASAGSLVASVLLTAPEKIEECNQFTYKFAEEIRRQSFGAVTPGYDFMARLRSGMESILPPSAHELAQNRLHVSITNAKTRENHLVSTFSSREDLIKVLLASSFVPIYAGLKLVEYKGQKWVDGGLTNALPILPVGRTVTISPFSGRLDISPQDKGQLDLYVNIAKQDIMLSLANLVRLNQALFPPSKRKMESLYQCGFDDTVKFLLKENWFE
UniProt P53350, sequence (P53350 whole entry, looked up): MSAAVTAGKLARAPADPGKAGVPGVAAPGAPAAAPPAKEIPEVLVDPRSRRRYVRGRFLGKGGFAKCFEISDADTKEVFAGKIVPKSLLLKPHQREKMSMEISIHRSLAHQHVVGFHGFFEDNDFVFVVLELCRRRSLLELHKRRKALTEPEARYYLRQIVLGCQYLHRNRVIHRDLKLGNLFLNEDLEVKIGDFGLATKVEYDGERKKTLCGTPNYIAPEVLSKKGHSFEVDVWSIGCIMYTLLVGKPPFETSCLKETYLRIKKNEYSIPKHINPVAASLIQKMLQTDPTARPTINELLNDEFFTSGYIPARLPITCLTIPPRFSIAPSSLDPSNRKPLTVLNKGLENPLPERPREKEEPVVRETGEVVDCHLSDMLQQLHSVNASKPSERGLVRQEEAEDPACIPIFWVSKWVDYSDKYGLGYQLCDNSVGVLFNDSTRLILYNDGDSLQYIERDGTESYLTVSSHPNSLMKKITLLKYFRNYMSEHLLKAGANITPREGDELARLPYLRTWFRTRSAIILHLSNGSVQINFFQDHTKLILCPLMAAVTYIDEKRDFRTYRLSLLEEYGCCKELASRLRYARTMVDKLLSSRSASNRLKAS
UniProt Q15004, sequence (Q15004 whole entry, looked up): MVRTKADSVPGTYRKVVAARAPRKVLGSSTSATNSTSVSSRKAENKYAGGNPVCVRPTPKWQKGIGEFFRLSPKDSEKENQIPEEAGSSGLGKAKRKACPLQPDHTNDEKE
UniProt Q16378, sequence (Q16378 whole entry, looked up): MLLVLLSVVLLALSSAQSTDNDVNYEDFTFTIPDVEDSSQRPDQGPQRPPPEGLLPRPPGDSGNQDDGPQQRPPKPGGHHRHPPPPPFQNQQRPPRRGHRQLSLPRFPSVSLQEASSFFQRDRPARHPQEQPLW
UniProt P11309, sequence (P11309 whole entry, looked up): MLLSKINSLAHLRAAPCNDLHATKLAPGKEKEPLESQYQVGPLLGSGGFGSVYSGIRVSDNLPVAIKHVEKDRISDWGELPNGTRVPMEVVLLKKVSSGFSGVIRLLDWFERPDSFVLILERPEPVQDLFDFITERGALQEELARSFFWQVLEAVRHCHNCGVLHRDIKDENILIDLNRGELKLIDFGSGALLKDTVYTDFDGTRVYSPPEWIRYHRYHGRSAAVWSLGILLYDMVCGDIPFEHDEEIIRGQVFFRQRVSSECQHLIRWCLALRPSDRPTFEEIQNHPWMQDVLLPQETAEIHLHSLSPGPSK
UniProt Q6EEV4, sequence (Q6EEV4 whole entry, looked up): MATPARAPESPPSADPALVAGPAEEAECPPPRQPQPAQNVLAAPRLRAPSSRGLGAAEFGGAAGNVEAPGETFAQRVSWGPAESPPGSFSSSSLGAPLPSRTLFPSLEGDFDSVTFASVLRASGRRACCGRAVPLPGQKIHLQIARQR

Target | log2 fold change
PFN1 (UniProt I3L3D5) | -0.135 (inactive)
PCBP2 (UniProt F8VRH0) | -0.047 (inactive)
PEX2 (UniProt P28328) | 0.024 (inactive)
PIM1 isoform 2 (UniProt P11309) | 1.46 (active)
PPP2R5C isoform 2 (UniProt Q13362) | -0.033 (inactive)
PREP (UniProt H0Y5Y0) | -0.144 (inactive)
PFN3 (UniProt P60673) | 0.109 (inactive)
PRG4 (UniProt Q92954) | 0.229 (inactive)
PPIC (UniProt P45877) | 0.124 (inactive)
NA (UniProt Q4G0T1) | 0.026 (inactive)
PNPLA4 (UniProt P41247) | 0.414 (inactive)
POM121C (UniProt A8CG34) | 0.158 (inactive)
PMS1 (UniProt P54277) | -0.051 (inactive)
PDIA4, A0A499FI48 | -0.33 (inactive)
PPP1R11 (UniProt O60927) | -0.067 (inactive)
PHKG1 isoform 2 (UniProt Q16816) | 0.64 (inactive)
PIK3CG (UniProt P48736) | 0.289 (active)
PLK1 (UniProt P53350) | -0.279 (inactive)
PIK3CD (UniProt O00329) | 0.398 (inactive)
PRR4 (UniProt Q16378) | -1.21 (active)
PRADC1 (UniProt Q9BSG0) | 0.101 (inactive)
PIP5K1A (UniProt Q99755) | -0.514 (active)
PDE4DIP (UniProt E9PS60) | 0.153 (inactive)
PYGO2 (UniProt Q9BRQ0) | 0.042 (inactive)
POLR2M (UniProt Q6EEV4) | -0.077 (inactive)
PCLAF (UniProt Q15004) | 0.121 (inactive)
